Screening data: PubChem BioAssay, several laboratories
In the library only some 0.78% were active in any assay of this set; here they are far more common.
SARS 3CLpro inh: SARS-CoV 3CLpro protease inhibition. P0C6X7. AID 1706. hit rate 0.14% among 290,000. recombinant SARS-CoV 3CLpro, quenched FRET peptide cleavage. inhibition, % at 6 µM; in the data active = inhibition above about 12%
BJeLR viability: kills HRASV12-expressing BJeLR cells; BJeLR (HRASV12) viability, CellTiter-Glo ATP luminescence, 48 h; inhibition, % (test concentration not listed); hit rate 0.17% among 300,000; AID 1554; in the data active = inhibition above about 50%
PriA SSB inh: inhibitors of Klebsiella pneumoniae PriA binding to SSB C-terminal tail | hit rate 0.6% among 430,000 | AID 1272365 | inhibition, % at 33 µM | AlphaScreen SSBct-PriA binding, biotinylated peptide; in the data active = inhibition mostly above about 37%, no sharp cut-off; inactive = mostly below about 20%;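 also: plate controls were negative control peptide for no effect and reference peptide for full effect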
* marks the source's active call; other numbers are inactive results; i = inactive; nt = not tested or not shown; ! = not confirmed by another sample.

SMILES	SARS 3CLpro inh	BJeLR viability	PriA SSB inh
c1ccc(-c2nnc(-c3ccccn3)nn2)nc1	nt	-5	68*
O=C(N/N=C/c1cc(Br)c(O)c(Br)c1)c1cccnc1	4	-3	nt
CNC(=S)NCc1ccc2[nH]c(C)cc2c1	3	7	33
COC1=C(Nc2ccccc2)C(=O)c2ccccc2C1=O	2	2	117
O=C(CN1CCN(Cc2nc3ccccc3[nH]2)CC1)NCc1ccc2c(c1)OCO2	nt	nt	-17
CN(C)CCCN(C(=O)c1ccc(S(=O)(=O)N2CCc3ccccc32)cc1)c1nc2ccc(F)cc2s1	-2	-3	46*!
CCOc1ccc(NC(=O)c2ccc([N+](=O)[O-])s2)c([N+](=O)[O-])c1	nt	nt	-8
Cc1nnc(NC(=O)CSc2nnc3[nH]c(=O)cc(-c4ccccc4)n23)s1	nt	nt	-3
CCOc1ccc(NC(=S)NC23CC4CC(CC(C4)C2)C3)cc1	0	-1	-12
CON=Cc1ccc(Sc2ccccc2N)c([N+](=O)[O-])c1	nt	nt	52*
O=C(c1ccc(-c2cc(O)c3ncccc3c2)cc1)N1CCNCC1	nt	nt	74*
O=C(CCc1ccccc1)NNC(=O)c1ccc(=O)n(Cc2ccc(Cl)cc2)c1	nt	nt	-3
O=C(Nc1ccc2nc3n(c(=O)c2c1)CCCCC3)c1cc([N+](=O)[O-])ccc1F	6	8	4
Cc1cnc2n(c1=O)C(CC(=O)NCc1ccc(F)cc1)CS2 (stereo unspecified)	nt	nt	-13
O=C(O)COc1ccc(-c2nccc(-c3ccccn3)n2)cc1	7	-4	-11
CSc1ccc(S(=O)(=O)NCCCn2ccnc2)cc1	-1	-2	2
Cc1csc(C(=O)NCC2CCN(c3ncccn3)CC2)c1	nt	nt	-19
CCOC(=O)c1sc(NC(=S)NC(=O)c2ccccc2)c(C(=O)OCC)c1C	3	2	82*!
CCCCC(=O)NC(c1ccc(N(C)C)cc1)c1ccc2cccnc2c1O (stereo unspecified)	-1	57*	20
CCOC(=O)N1CCC(NC(=O)CCc2csc(NC(=O)c3cccs3)n2)CC1	nt	nt	-6
COc1ccc(N2CCN(CCCNC(=O)C(=O)c3c[nH]c4ccccc34)CC2)cc1	2	-4	48*
COc1ccc(N=NC2C(=O)N(c3ccccc3)N=C2C)cc1 (stereo unspecified)	5	-1	43*
O=C(c1ccccc1F)N1CC(c2nc(-c3ccsc3)no2)C1	nt	nt	0
COc1ccccc1N1CCN(CCNC(=O)C(=O)Nc2ccc3c(c2)OCCO3)CC1	nt	nt	-2
N#Cc1cccc(C(=O)N2CCC(CSCc3ccco3)CC2)c1	nt	nt	3
SMILES	SARS 3CLpro inh	BJeLR viability	PriA SSB inh
Cc1ccc(C)c(CC(=O)Nc2nnc(-c3ccno3)o2)c1	nt	nt	56*
Cc1ccccc1Cn1cnc2c(cnn2CCNC(=O)C(C)(C)Oc2ccc(Cl)cc2)c1=O	nt	nt	8
COCc1c(C(=O)Nc2cc(Cl)ccc2Cl)nnn1-c1ccc(Cl)cc1	nt	nt	-20
O=C(Nc1nc(-c2ccccn2)cs1)c1cc2ccccc2o1	-6	2	20
CCOc1cc(-c2ccc(Cl)cc2)nc2ccc(NC(=O)Nc3ccccc3Br)cc12	nt	nt	-20
COC(=O)Cc1c(C)c2ccc(OC(=O)c3ccco3)cc2oc1=O	2	-15	-25
CC(=O)c1ccc(S(=O)(=O)Nc2cnc3ccnn3c2)cc1	nt	nt	-4
O=C(/C=C/c1ccc2c(c1)OCO2)NCCSc1ncc(-c2ccc(Cl)cc2)[nH]1	nt	nt	38*
O=[N+]([O-])c1cc(C(F)(F)F)cc([N+](=O)[O-])c1Sc1cccc2cccnc12	nt	nt	56*
Cc1sc(NC(=O)/C=C/c2ccc([N+](=O)[O-])cc2)c(C#N)c1C	nt	nt	-12
Nc1c(-c2nc(-c3ccc4c(c3)OCO4)cs2)nnn1-c1ccc(Br)cc1F	nt	nt	-13
CC(C)(C)C(=O)Nc1ccc(C(=O)NCc2cccnc2)cc1	-4	3	-5
Cc1nnc(NC(=O)CSc2ncc(-c3ccc(Br)cc3)n2-c2ccccc2C)s1	nt	nt	-1
O=S(=O)(NCCn1ccnc1-c1ncccn1)c1ccc(OC(F)(F)F)cc1	nt	nt	1
Cc1ccc(O)c(C2=NCCNC(C(F)(F)F)=C2)c1	-1	-12	-8
CS(=O)(=O)c1ccccc1-c1nnc(NC(=O)c2cc(Cl)sc2Cl)o1	nt	nt	-23
COc1ccc(C(=O)NCc2ccc3c(c2)cc(C)n3C)cc1	-4	-7	-5
Nc1c(NC2CCCCC2)c2ccccc2oc1=O	0	6	50*!
O=C(Nc1nnc(Cc2cccs2)o1)c1ccc(S(=O)(=O)N2CCOCC2)cc1	nt	nt	79*
CCCN1CCCc2cc(CCNS(=O)(=O)Cc3cccc(Cl)c3)ccc21	nt	nt	55*
CCOc1cccc2sc(N(CCn3nc(C)cc3C)C(=O)c3ccco3)nc12	nt	nt	2
COc1ccc2nc(N(CCCn3ccnc3)C(=O)Cc3ccc(F)cc3)sc2c1	nt	nt	39*
COc1ccc(N2CCN(C(=O)c3csc(Nc4ccccc4)n3)CC2)cc1	nt	nt	38
COc1cccc(C=NNc2ncnc(Cl)c2N)c1O	nt	nt	90
Cc1cc(N)nc(Nc2ccc(C(N)=O)cc2)n1	nt	nt	-6
SMILES	SARS 3CLpro inh	BJeLR viability	PriA SSB inh
CCCN1CCCc2cc(CCNC(=O)C(=O)Nc3ccon3)ccc21	nt	nt	56*
O=[N+]([O-])c1ccc(-c2cnc(SC(c3ccccc3)c3ccccc3)[nH]2)cc1	6	3	32
COc1ccc(NC(=S)Nc2cccc3ccccc23)cc1OC	2	2	43*
COc1ccc(-c2ccc(=O)n(CCCNS(=O)(=O)c3ccc(Cl)s3)n2)cc1	nt	nt	5
CSCC[C@](C)(O)CNC(=O)c1ccccc1SC	nt	nt	-4
C=CCNc1oc(Cc2cccc3ccccc23)nc1C#N	-1	-1	3
O=C(Cc1cccc2ccccc12)N1C2C=CCC1CC2 (stereo unspecified)	nt	nt	1
CCCCC(=O)Nc1nc(-c2ccccn2)cs1	nt	nt	50*
Cc1cc(C)n(CCN2CCCN(C(=O)C3CC=CCC3)CC2)n1 (stereo unspecified)	nt	nt	-3
COc1ccc(OC)c(C(=O)C(=O)c2cc(OC)ccc2OC)c1	nt	nt	-4
COc1ccc(CCS(=O)(=O)NC[C@](C)(O)c2cc3ccccc3o2)cc1	nt	nt	-3
CCOc1ccc(N)c(SSc2cc(OCC)ccc2N)c1	0	4	-5
O=C1OCCNC1=CC(=O)c1ccccc1	nt	nt	-7
Cc1ccc(-c2nn(CC(=O)NCc3cc(-c4nn(C)c(=O)c5ccccc45)ccc3C)c(=O)c3ccccc23)cc1	2	125*	-17
COc1ccc(C)cc1Nc1n[n+](-c2ccccc2)c(-c2c(Cl)cccc2Cl)s1	2	0	39*
Cc1cc(NC(=O)C(=O)NCC(c2ccsc2)N2CCc3ccccc3C2)c2ccccc2n1 (stereo unspecified)	nt	nt	-2
O=C(CN1C(=O)CCC1=O)Nc1ccc(-c2ccc(NC(=O)CN3C(=O)CCC3=O)cc2)cc1	nt	nt	-8
Cc1ccc(N2CCC(CNC(=O)c3ccc(-c4ccccc4)cc3)CC2)nn1	nt	nt	-8
Cn1nc(CNC(=O)CSc2ccc(F)cc2)cc1-c1ccncc1	nt	nt	2
CC(Cc1ccccc1)/[N+]([O-])=C\c1ccc(C(F)(F)F)cc1 (stereo unspecified)	nt	3	46*
C#CCn1cc(C=NNc2nc3ccccc3[nH]2)c2ccccc21	nt	nt	44*
O=[N+]([O-])c1cc([N+](=O)[O-])c2ncccc2c1	nt	nt	63*
COc1ccc(N(C(=O)c2ccco2)C(C(=O)NC2CCCCC2)c2cccs2)cc1OC (stereo unspecified)	-1	-5	-3
Clc1nc(-c2ccccn2)nc2scc(-c3ccccc3)c12	-2	-1	-9
O=C(Nc1nc(C(=O)Nc2nc(-c3ccco3)cs2)co1)c1cnccn1	nt	nt	-1
COc1ccc(-c2nnc(NC(=O)c3ccccc3Cl)o2)c(OC)c1	nt	nt	10
